# A number with no mark means an inactive call. Some of the results follow. The source made the active and inactive calls. Cut-off read from the data, not from the text of the source, unless noted: active = inhibition above about 25%; inactive = the rest.
# Legend:
# [1] = biological target: Nuclear receptor coactivator 3 (Homo sapiens) (UniProt Q9Y6Q9); assay: SRC3 coactivator transcriptional activity inhibitors, confirmation, cell-based, luminescence, quadruplicate (AID 588792;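 active = mean inhibition over 43.08%, the solvent-only control mean plus 3 SD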;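 note: 0% = DMSO treated cells and 100% = gossypol at 36 µM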); settings: HEK293 GAL4-SRC3 luciferase reporter, at 3.6 µM, hits give high values
# [2] = tested on: transactivating tegument protein VP16 (Human herpesvirus 1), Gal4-VP16 luciferase reporter; assay: VP16 transactivation inhibitors, counter-screen for SRC3 inhibitor project, cell-based, luminescence, high throughput (AID 588794; in the data active = inhibition above about 30%); settings: mammalian cells, VP16-driven luciferase reporter luminescence; at 3.6 µM; hits give high values
# [3] = biological target: Nuclear receptor coactivator 1 (Homo sapiens) (UniProt Q15788); assay: SRC1 coactivator transcriptional activity inhibitors, confirmation, cell-based, luminescence, quadruplicate (AID 588820;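 active = mean inhibition above 46.68%, the untreated control wells mean plus 3 SD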;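 note: 0% = DMSO wells and 100% = gossypol 36 µM treated wells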); settings: HEK293 GAL4-SRC1 luciferase reporter, at 3.6 µM, hits give high values
# [4] = VP16 transactivation inhibitors, counter-screen for SRC1 inhibitor project, cell-based, luminescence, high throughput (AID 588824); settings: cell-based VP16 transactivation luciferase luminescence; at 3.6 µM; hits give high values
# [5] = StAR promoter reporter inhibitors, counter-screen for LRH-1 inverse agonist project, cell-based, luminescence, high throughput (AID 651611; in the data active = inhibition above about 28%); settings: StAR promoter luciferase reporter counterscreen, at 3.6 µM, hits give high values
# [6] = biological target: Nuclear receptor subfamily 5 group A member 2 (Homo sapiens) (UniProt O00482); assay: LRH-1 (NR5A2) inverse agonists, retest, confirmation, cell-based, luminescence (AID 651613; in the data active = inhibition above about 42%;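 note: HEK293T cells co-transfected with LRH-1 and StAR promoter luciferase reporter; 0% = vehicle wells and 100% = parental cells lacking receptor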); settings: cell-based LRH-1 luciferase reporter, inverse agonism; at 3.6 µM; hits give high values
# [7] = biological target: Steroidogenic factor 1 (Homo sapiens) (UniProt Q13285); assay: SF1 (NR5A1) inverse agonists, counter-screen for LRH-1 inverse agonist project, cell-based, luminescence, high throughput (AID 651614; in the data active = inhibition above about 44%;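 note: cells cotransfected with StAR promoter reporter and SF1 expression vector; 0% = vehicle on cells with receptor and 100% = vehicle on cells lacking receptor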); settings: cell-based SF1 luciferase reporter, at 3.6 µM, hits give high values
# [8] = VP16 transactivation reporter inhibitors, counter-screen for LRH-1 inverse agonist project, cell-based, luminescence, high throughput (AID 651615; in the data active = inhibition above about 33%); settings: Gal4-VP16 luciferase reporter cells, at 3.6 µM, hits give high values
# [9] = biological target: Photoreceptor-specific nuclear receptor (Homo sapiens) (UniProt Q9Y5X4); assay: NR2E3 agonist confirmation in cells, cell-based, luminescence, CHO-S two-hybrid (AID 624378;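 active = average inhibition above a cutoff equal to the mean inhibition of all tested compounds plus one SD, cut at about 70% in these data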;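 note: 0% = DMSO in NR2E3 cells and 100% = DMSO in cells lacking NR2E3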); settings: CHO-S mammalian two-hybrid NR2E3-NCOR, luciferase luminescence; at 3.98 µM; hits give high values
# [10] = GAL4-VP16 reporter modulators, confirmation, counter-screen for NR2E3 agonist project, cell-based, luminescence, CHO-S, high throughput (AID 624379;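 active = mean inhibition above a cutoff equal to the average over all tested compounds plus one standard deviation, cut at about 70% in these data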;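 note: 0% = DMSO with VP16-transfected cells and 100% = DMSO with cells lacking VP16; higher means less reporter light so more repression of VP16 activity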); settings: CHO-S GAL4-VP16 luciferase reporter, at 3.98 µM, hits give high values
# [11] = tested on: transactivating tegument protein VP16 (Human herpesvirus 1); assay: VP16 transactivation reporter inhibitors, counter-screen for SRC2 inhibitor project, cell-based, luminescence, single concentration (AID 652007; in the data active = inhibition above about 36%); settings: cell-based VP16 transactivation luciferase reporter, at 8.9 µM, hits give high values
# [12] = biological target: Nuclear receptor coactivator 2 (Homo sapiens) (UniProt Q15596); assay: SRC2 coactivator transcriptional activity inhibitors, confirmation, cell-based, luminescence, HEK293, triplicate (AID 652008;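 active = mean inhibition above 46.5%, the solvent-only control mean plus 3 SD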;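 note: 0% = DMSO-treated cells and 100% = Gossypol at 36 µM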); settings: HEK293 GAL4-SRC2 luciferase reporter, at 8.9 µM, hits give high values
# [13] = Gal4-VP16 luciferase reporter inhibitors, counter-screen for COUP-TFII antagonist project, cell-based, luminescence, HEK293 (AID 687007; in the data active = inhibition above about 13%); settings: at 8.5 µM, hits give high values
# [14] = biological target: COUP transcription factor 2 (Homo sapiens) (UniProt P24468); assay: NR2F2 transcriptional activity inhibitors, confirmation, cell-based, luciferase reporter, HEK293, triplicate (AID 687008;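 active = mean inhibition over three repeats above a set limit taken from the earlier primary screen, cut at about 38% in these data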;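 note: 100% = cells given the luciferase reporter alone without the COUP-TF2 vector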); settings: HEK293 NGFI-A luciferase reporter, luminescence; at 8.5 µM; hits give high values
# Sequence of COUP transcription factor 2 (Homo sapiens) (P24468 whole entry, looked up): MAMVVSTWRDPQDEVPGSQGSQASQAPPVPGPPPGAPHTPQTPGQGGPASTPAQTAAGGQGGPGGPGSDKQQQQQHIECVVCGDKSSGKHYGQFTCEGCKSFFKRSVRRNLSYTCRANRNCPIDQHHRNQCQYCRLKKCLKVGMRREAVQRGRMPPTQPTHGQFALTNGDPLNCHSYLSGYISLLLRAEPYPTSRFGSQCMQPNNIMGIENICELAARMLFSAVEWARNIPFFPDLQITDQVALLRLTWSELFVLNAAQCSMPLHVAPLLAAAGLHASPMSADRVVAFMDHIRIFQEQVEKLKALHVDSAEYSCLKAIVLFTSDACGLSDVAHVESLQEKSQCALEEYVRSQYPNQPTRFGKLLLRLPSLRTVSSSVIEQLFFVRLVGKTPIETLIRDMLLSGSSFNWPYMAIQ
# Sequence of Steroidogenic factor 1 (Homo sapiens) (Q13285 whole entry, looked up, the tested form may be a part): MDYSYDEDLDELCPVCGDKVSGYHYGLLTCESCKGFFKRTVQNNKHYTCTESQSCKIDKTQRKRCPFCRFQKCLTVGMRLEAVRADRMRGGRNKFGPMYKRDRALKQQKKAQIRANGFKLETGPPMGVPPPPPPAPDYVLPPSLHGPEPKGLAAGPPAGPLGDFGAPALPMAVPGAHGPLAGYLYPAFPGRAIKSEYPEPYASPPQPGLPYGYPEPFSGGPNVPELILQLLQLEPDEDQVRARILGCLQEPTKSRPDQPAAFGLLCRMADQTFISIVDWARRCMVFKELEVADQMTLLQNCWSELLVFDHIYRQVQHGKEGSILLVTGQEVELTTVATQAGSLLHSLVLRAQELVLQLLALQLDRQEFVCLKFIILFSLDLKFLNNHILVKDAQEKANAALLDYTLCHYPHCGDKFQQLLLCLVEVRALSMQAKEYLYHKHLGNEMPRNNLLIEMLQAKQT
# Sequence of Nuclear receptor coactivator 1 (Homo sapiens) (Q15788 whole entry, looked up, the tested form may be a part): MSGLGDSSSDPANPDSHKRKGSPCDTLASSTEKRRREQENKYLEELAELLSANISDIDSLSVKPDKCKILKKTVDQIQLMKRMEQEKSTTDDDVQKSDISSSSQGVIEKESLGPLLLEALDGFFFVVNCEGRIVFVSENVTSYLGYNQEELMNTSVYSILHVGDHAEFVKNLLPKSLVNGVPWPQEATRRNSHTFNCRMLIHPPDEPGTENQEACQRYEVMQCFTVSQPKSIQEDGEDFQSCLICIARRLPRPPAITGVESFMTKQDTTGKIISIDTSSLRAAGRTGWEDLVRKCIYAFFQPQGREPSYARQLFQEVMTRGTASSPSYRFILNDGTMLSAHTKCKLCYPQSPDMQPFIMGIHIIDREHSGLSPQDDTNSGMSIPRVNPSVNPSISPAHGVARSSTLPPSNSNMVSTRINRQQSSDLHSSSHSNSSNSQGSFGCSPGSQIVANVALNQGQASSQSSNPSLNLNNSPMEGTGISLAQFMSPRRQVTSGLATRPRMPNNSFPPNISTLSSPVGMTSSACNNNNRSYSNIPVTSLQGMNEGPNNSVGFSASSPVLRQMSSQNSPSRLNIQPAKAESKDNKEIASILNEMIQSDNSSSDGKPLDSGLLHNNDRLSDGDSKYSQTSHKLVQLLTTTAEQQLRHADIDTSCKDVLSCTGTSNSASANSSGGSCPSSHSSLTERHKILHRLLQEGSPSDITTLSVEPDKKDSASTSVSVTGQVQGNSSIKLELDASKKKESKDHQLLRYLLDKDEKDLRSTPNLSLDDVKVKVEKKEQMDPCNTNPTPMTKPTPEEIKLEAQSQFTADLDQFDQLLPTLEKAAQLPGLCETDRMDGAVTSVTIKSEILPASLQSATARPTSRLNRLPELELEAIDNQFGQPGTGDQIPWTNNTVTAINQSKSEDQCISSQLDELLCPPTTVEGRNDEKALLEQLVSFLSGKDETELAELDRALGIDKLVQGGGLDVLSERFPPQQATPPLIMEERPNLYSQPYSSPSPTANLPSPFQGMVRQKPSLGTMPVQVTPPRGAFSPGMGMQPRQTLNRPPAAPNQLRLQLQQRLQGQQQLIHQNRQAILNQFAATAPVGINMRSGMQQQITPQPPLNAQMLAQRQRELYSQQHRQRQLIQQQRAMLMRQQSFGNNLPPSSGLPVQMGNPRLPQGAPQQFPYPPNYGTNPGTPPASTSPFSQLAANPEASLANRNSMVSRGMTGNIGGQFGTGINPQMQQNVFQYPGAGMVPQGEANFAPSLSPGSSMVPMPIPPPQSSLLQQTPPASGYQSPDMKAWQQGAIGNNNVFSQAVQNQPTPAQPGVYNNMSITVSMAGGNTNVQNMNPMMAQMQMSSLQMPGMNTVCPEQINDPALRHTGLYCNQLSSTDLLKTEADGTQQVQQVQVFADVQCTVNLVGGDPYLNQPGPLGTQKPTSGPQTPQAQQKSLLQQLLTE
# Sequence of Nuclear receptor subfamily 5 group A member 2 (Homo sapiens) (O00482 whole entry, looked up): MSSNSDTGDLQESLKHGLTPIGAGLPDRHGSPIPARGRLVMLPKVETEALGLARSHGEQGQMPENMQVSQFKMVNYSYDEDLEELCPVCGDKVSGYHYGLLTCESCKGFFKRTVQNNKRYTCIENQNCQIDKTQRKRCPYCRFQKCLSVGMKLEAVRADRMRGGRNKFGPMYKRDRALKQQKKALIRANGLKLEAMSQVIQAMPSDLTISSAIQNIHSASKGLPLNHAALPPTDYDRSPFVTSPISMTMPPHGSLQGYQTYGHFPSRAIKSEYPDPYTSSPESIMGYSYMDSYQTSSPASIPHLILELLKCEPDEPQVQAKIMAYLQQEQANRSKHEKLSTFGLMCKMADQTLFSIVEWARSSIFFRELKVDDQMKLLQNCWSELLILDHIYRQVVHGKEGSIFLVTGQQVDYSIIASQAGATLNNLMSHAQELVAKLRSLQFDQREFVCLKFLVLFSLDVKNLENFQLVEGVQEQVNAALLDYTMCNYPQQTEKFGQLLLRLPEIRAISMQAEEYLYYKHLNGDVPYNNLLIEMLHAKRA
# Sequence of Nuclear receptor coactivator 3 (Homo sapiens) (Q9Y6Q9 whole entry, looked up, the tested form may be a part): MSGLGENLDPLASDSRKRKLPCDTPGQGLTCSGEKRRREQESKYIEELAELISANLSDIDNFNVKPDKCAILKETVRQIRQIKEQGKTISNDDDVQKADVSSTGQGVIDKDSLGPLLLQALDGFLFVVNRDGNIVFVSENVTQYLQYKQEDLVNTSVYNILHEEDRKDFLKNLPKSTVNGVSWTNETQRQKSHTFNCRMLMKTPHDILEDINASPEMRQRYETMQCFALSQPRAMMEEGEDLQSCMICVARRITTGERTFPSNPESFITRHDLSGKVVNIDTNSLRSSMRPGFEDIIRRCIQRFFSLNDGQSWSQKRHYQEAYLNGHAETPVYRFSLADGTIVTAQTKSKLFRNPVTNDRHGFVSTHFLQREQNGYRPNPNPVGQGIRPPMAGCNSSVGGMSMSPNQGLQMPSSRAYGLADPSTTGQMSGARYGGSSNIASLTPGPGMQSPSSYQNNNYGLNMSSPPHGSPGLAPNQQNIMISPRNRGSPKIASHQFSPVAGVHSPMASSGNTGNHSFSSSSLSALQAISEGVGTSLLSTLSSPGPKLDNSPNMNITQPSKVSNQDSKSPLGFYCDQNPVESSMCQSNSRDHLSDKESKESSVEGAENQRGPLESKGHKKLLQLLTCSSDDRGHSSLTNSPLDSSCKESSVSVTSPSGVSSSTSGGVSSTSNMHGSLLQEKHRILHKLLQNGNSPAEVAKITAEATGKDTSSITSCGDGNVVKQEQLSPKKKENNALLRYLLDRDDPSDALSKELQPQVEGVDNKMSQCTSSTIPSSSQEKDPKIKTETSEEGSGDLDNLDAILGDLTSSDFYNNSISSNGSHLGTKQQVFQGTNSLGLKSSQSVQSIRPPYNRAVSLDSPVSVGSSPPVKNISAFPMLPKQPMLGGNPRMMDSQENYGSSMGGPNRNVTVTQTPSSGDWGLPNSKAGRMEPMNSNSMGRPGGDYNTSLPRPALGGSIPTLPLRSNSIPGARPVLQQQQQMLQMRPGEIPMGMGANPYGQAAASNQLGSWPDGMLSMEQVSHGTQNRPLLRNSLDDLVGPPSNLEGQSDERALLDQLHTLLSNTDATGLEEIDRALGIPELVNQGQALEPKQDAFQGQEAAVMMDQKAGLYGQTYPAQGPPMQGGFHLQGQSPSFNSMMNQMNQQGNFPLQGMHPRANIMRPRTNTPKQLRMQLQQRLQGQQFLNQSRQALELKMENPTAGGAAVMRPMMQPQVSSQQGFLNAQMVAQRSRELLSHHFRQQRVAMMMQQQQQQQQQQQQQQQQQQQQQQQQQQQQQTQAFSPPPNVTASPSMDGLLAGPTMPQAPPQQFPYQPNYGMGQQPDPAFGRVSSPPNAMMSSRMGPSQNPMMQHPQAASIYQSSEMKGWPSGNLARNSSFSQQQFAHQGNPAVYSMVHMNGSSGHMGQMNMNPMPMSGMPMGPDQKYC
# Sequence of Photoreceptor-specific nuclear receptor (Homo sapiens) (Q9Y5X4 whole entry, looked up, the tested form may be a part): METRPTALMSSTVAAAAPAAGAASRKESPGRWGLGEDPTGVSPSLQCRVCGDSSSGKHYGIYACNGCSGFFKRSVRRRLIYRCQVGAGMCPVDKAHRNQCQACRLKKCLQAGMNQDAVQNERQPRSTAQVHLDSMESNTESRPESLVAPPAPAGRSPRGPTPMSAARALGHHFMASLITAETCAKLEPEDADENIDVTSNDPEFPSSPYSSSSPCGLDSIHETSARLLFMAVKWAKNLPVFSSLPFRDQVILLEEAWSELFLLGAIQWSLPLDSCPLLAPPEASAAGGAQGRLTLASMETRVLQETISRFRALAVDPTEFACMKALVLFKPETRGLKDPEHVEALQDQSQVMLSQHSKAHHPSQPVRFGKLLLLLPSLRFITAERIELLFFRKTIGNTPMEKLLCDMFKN
compound,measurement,setting,value
CC1CCN(Cc2c(C(=O)N/N=C/c3cc(Br)ccc3O)nnn2-c2nonc2N)CC1,inhibition,[1],75.4% (active)
same,inhibition,[2],83.5% (active)
same,inhibition,[3],84.8% (active)
same,inhibition,[4],81.9% (active)
COc1ccc(-c2cn[nH]c2-c2ccc(OC)cc2)cc1,inhibition,[1],59.5% (active)
same,inhibition,[2],34.7% (active)
same,inhibition,[3],38.7%
same,inhibition,[4],33.8% (active)
C[n+]1c2n(c3ccccc31)N=C(c1ccc(Br)cc1)CS2,inhibition,[1],15.5%
same,inhibition,[2],24.7%
same,inhibition,[3],-14.8%
same,inhibition,[4],30.4% (active)
CCOc1cc(C(N)=O)cc(Br)c1OCC,inhibition,[1],37.3%
same,inhibition,[2],22.4%
same,inhibition,[3],43.4%
same,inhibition,[4],21.6%
NC(=O)C(C(=O)/C=C/c1ccc(Cl)cc1)=C1SCCS1,inhibition,[1],29.4%
same,inhibition,[2],36.6% (active)
same,inhibition,[3],30.9%
same,inhibition,[4],33.8% (active)
COc1ccc(NC(=O)CN(C)C(=O)C2(c3ccccc3)CCCC2)cc1,inhibition,[1],25.3%
same,inhibition,[2],8.28%
same,inhibition,[3],25.3%
same,inhibition,[4],4.02%
Cc1cc(=O)[nH]c(N/N=C/c2cc(C)n(CC(F)(F)F)c2C)n1,inhibition,[1],22%
same,inhibition,[2],60.4% (active)
same,inhibition,[3],43.5%
same,inhibition,[4],60.3% (active)
CN(C)CC(C(=O)c1ccccc1)c1ccccc1 (configuration not stated),inhibition,[1],38.8%
same,inhibition,[2],46.8% (active)
same,inhibition,[3],32%
same,inhibition,[4],41.8% (active)
COC(CN(C(=O)CCl)C(C(=O)NC1CCCCC1)c1ccccc1C)OC (configuration not stated),inhibition,[1],53.3% (active)
same,inhibition,[2],24.2%
same,inhibition,[3],26.2%
same,inhibition,[4],25.1%
O=[N+]([O-])c1ccc(NC(c2ccccc2)c2ccc3cccnc3c2O)cc1 (configuration not stated),inhibition,[1],65% (active)
same,inhibition,[2],58.8% (active)
same,inhibition,[3],65.4% (active)
same,inhibition,[4],71.2% (active)
COc1ccc(-c2c[n+]3c(n2-c2ccccc2)CCCCC3)cc1,inhibition,[1],43.4% (active)
same,inhibition,[2],39.6% (active)
same,inhibition,[3],17.3%
same,inhibition,[4],30.1% (active)
C#CC[N+](C)(C)CCCCCCCCCC,inhibition,[1],18.6%
same,inhibition,[2],23.2%
same,inhibition,[3],9.87%
same,inhibition,[4],16.1%
O=c1cccc2c1c1cc[nH]c3ccc(=O)n2c31,inhibition,[1],43%
same,inhibition,[2],32.9% (active)
same,inhibition,[3],54.3% (active)
same,inhibition,[4],40% (active)
C#CCN(C[C@@H]1[C@@H](OC(=O)NCCCCCC)[C@@H](OC(=O)NCCCCCC)Cn2c(=O)ccc(=O)n21)S(=O)(=O)c1ccc(C)cc1,inhibition,[1],23.3%
same,inhibition,[2],31.7% (active)
same,inhibition,[3],23.8%
same,inhibition,[4],33.4% (active)
C/C(=N\Nc1ccc2nncn2n1)c1ccccn1,inhibition,[1],70.3% (active)
same,inhibition,[2],65.5% (active)
same,inhibition,[3],62% (active)
same,inhibition,[4],56.6% (active)
CC(C)c1ccc(-c2csc3ncnc(N4CCN(C)CC4)c23)cc1,inhibition,[1],42.1%
same,inhibition,[2],35.5% (active)
same,inhibition,[3],42.8%
same,inhibition,[4],32.9% (active)
CCCCNc1nc2c(c(=O)n(C)c(=O)n2C)n1Cc1cccc(OC)c1,inhibition,[1],11.7%
same,inhibition,[2],25.3%
same,inhibition,[3],16.8%
same,inhibition,[4],26.6% (active)
Cc1ccc2[nH]c3nc(N/N=C/c4cccc(O)c4)nnc3c2c1,inhibition,[1],35.7%
same,inhibition,[2],54.6% (active)
same,inhibition,[3],27.8%
same,inhibition,[4],48.2% (active)
same,inhibition,[5],51% (active)
same,inhibition,[6],65.6% (active)
same,inhibition,[7],63.6% (active)
same,inhibition,[8],69.8% (active)
Cc1ccc(C)c(S(=O)(=O)N2CCN(c3ncnc4sccc34)CC2)c1,inhibition,[1],63.1% (active)
same,inhibition,[2],59.6% (active)
same,inhibition,[3],57.9% (active)
same,inhibition,[4],56.5% (active)
same,inhibition,[9],93.9% (active)
same,inhibition,[10],82.7% (active)
same,inhibition,[11],32.8%
same,inhibition,[12],53.3% (active)
same,inhibition,[13],20.1% (active)
same,inhibition,[14],49.9% (active)
Cc1onc(-c2ccccc2)c1C(=O)NC(=S)NNC(=O)c1ccccc1O,inhibition,[1],54.8% (active)
same,inhibition,[2],82% (active)
same,inhibition,[3],66.5% (active)
same,inhibition,[4],77.6% (active)
same,inhibition,[5],70% (active)
same,inhibition,[6],96.8% (active)
same,inhibition,[7],83.4% (active)
same,inhibition,[8],83.3% (active)
OCC1OC(n2cnc3c(NCc4ccccc4O)ncnc32)C(O)C1O (configuration not stated),inhibition,[1],81% (active)
same,inhibition,[2],82.1% (active)
same,inhibition,[3],45.3%
same,inhibition,[4],80% (active)
same,inhibition,[5],87.5% (active)
same,inhibition,[6],102% (active)
same,inhibition,[7],90.3% (active)
same,inhibition,[8],86.1% (active)
CCC(=O)NC(c1ccc(Cl)cc1Cl)c1ccc2cccnc2c1O (configuration not stated),inhibition,[1],16.2%
same,inhibition,[2],34.1% (active)
same,inhibition,[3],59.7% (active)
same,inhibition,[4],51.3% (active)
same,inhibition,[5],83.4% (active)
same,inhibition,[6],92.7% (active)
same,inhibition,[7],87.2% (active)
same,inhibition,[8],72.7% (active)
OCCCNc1nccc(-c2cc(Nc3cccc(Cl)c3)ncn2)n1,inhibition,[1],95% (active)
same,inhibition,[2],95.2% (active)
same,inhibition,[3],83.5% (active)
same,inhibition,[4],95.1% (active)
same,inhibition,[9],100% (active)
same,inhibition,[10],93.9% (active)
same,inhibition,[5],88.5% (active)
same,inhibition,[6],108% (active)
same,inhibition,[7],96.5% (active)
same,inhibition,[8],93.2% (active)
same,inhibition,[11],57.9% (active)
same,inhibition,[12],49.7% (active)
same,inhibition,[13],6.3%
same,inhibition,[14],31.2%
CCCCCc1ccc(OCCC[n+]2ccccc2)c(CCCCC)c1,inhibition,[1],45.8% (active)
same,inhibition,[2],60.7% (active)
same,inhibition,[3],31.3%
same,inhibition,[4],65.9% (active)
same,inhibition,[5],37.7% (active)
same,inhibition,[6],83.3% (active)
same,inhibition,[7],68.1% (active)
same,inhibition,[8],82.3% (active)
